# Rows were chosen to be rich in hits. Some 6.8% of all compounds tested hit in one or more screens of this group.
# T cruzi growth-1: T. cruzi proliferation inhibition. T. cruzi beta-gal in NIH3T3, GalScreen luminescence, 90 h. inhibition, % at 8.34 µM. hit rate 5.9% among 77,000;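 active = mean inhibition above about 93%, with at least 55% of replicates each passing it, limit read from the data, passing the limit was not always enough; inconclusive = only one of those two conditions holds; inactive = neither condition holds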
# Pf Dd2 growth: inhibitors of Plasmodium falciparum Dd2 growth | P. falciparum Dd2 growth, SYBR Green, 72 h; hits give low values | hit rate 2.3% among 94,000 | activity change, % at 10 µM; in the data active = activity change below about -80%; inconclusive = no clear call, values can overlap the other calls
# C diff HTS: inhibitors of Clostridium difficile growth; Clostridium difficile clinical isolate growth, OD600, 24 h; hits give low values; growth activity, negative = inhibition, % at 16 µg/mL (by protocol); hit rate 0.25% among 86,000;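 active = mean growth activity at or below -80% and every replicate also at or below -80%; inconclusive = mean at or below -80% but some replicate above -80%; inactive = mean growth activity above -80%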;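 note: 0% = DMSO wells and -100% = levofloxacin 16 µg/mL wells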
# T cruzi growth-2: inhibitors of T. cruzi proliferation. shares compounds with T cruzi growth-1. T. cruzi beta-gal in NIH3T3, GalScreen luminescence, 90 h. inhibition, % at 8.35 µM. hit rate 72% among 5,600;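 active = mean replicate inhibition above about 95% and at least 55% of replicates individually reaching it, limit read from the data; inconclusive = only one of the two criteria is met; inactive = neither criterion is met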
# T cruzi growth-3: Trypanosoma cruzi proliferation inhibition. shares compounds with T cruzi growth-1. T. cruzi beta-gal in NIH3T3, GalScreen luminescence, 90 h. inhibition, % at 2.09 µM. hit rate 21% among 5,600. AID 651740;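 active = mean inhibition above about 95%, with at least 55% of replicates also reaching it, limit read from the data; inconclusive = meets just one of the two conditions; inactive = meets neither condition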;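 note: plate controls were neutral control median for no effect and positive control median for full effect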
# 3T3 cytotox: cytotoxicity in mouse NIH/3T3 fibroblasts. shares compounds with T cruzi growth-1. NIH/3T3 viability, CellTiter-Glo ATP luminescence, 90 h. cytotoxicity (signal decrease), % at 8.35 µM. hit rate 14% among 5,600. AID 651742;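 active = mean signal decrease across replicates above about 35% based on untreated-well scatter, with enough replicates individually passing, limit read from the data; inconclusive = no rule stated though some were filed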;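 note: 0% = median of neutral control wells and 100% = median of positive control wells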
# 3T3 cytotox 2: cytotoxicity in mouse NIH/3T3 fibroblasts; hit rate 56% among 5,600; NIH/3T3 viability, CellTiter-Glo ATP luminescence, 90 h; shares compounds with T cruzi growth-1; inhibition, % at 24.9 µM;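 active = mean loss of cell viability signal at or above a set limit, and enough replicates individually reaching it; inconclusive = meets only the mean limit or only the replicate share; inactive = meets neither condition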;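 note: 0% = median of neutral control wells and 100% = median of positive control wells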
# An asterisk follows results filed as active; u = inconclusive; x = no result given.
SMILES,T cruzi growth-1,Pf Dd2 growth,C diff HTS,T cruzi growth-2,T cruzi growth-3,3T3 cytotox,3T3 cytotox 2
O=S(=O)(c1ccc(F)cc1)N1CCCCN2[C@H](C1)[C@@H](c1ccc(-c3ccccc3F)cc1)[C@@H]2CO,107.3*,14.1,-3.3,101.0*,65.5,20.9,42.1*
C[C@@H]1CCCCO[C@@H](CN(C)Cc2ccncc2)[C@@H](C)CN([C@@H](C)CO)C(=O)c2cc(NS(=O)(=O)c3cccs3)ccc2O1,28.3,-27.8,3.5,x,x,x,x
CN1C(=O)c2cc(NC(=O)C3CC3)ccc2OC[C@H]2O[C@H](CC(=O)NC3CCC3)CC[C@@H]21,-21.1,-68.7,-4.0,x,x,x,x
Cc1ccccc1S(=O)(=O)N1CCCCN2[C@H](CO)[C@H](c3ccc(-c4cccc(F)c4)cc3)[C@H]2C1,71.2,-72.7,-13.9,x,x,x,x
Cc1cccc(S(=O)(=O)N2CCCCN3[C@H](C2)[C@@H](c2ccc(C#CC(C)C)cc2)[C@@H]3CO)c1,u,-33.9,-7.2,101.4*,112.4*,46.6*,98.4*
C[C@H](CO)N1C[C@H](C)[C@@H](CN(C)C)Oc2cc(-c3ccncc3)ccc2S1(=O)=O,105.8*,-2.5,-1.9,89.3,24.1,13.1,u
Cc1ccc(-c2ccc([C@H]3[C@@H](CO)N4CCCCN(C(=O)c5ccc(F)cc5)C[C@H]34)cc2)cc1,103.3*,-50.2,22.1,105.8*,100.9*,46.0*,103.5*
O=C(c1cccc(F)c1)N1CCCCN2[C@H](CO)[C@@H](c3ccc(-c4ccc(F)cc4)cc3)[C@@H]2C1,103.6*,13.1,19.0,104.6*,u,18.7,106.0*
C[C@H]1CN([C@@H](C)CO)C(=O)c2cccc(NS(=O)(=O)c3cccs3)c2O[C@H]1CN(C)Cc1ccc(-c2ccccc2)cc1,74.7,-10.9,12.7,x,x,x,x
C[C@@H]1CN([C@H](C)CO)S(=O)(=O)c2ccc(C#Cc3ccc(F)cc3)cc2O[C@H]1CN(C)S(C)(=O)=O,96.9*,-72.4,5.2,98.2*,38.5,u,55.0*
C/C=C/c1ccc2c(c1)O[C@@H](CN(C)C(=O)c1ccccc1)[C@@H](C)CN([C@@H](C)CO)S2(=O)=O,x,-2.9,4.8,x,x,x,x
O=S(=O)(c1ccccc1F)N1CCCCN2[C@H](CO)[C@H](c3ccc(-c4ccncc4)cc3)[C@@H]2C1,43.9,-4.3,-10.6,x,x,x,x
COc1ccc(C#Cc2ccc3c(c2)O[C@@H](CN(C)C(=O)c2ccccn2)[C@@H](C)CN([C@@H](C)CO)S3(=O)=O)cc1,x,-62.0,4.7,x,x,x,x
COc1cccc(C#Cc2ccc3c(c2)O[C@H](CN(C)C(C)=O)[C@@H](C)CN([C@@H](C)CO)S3(=O)=O)c1,u,-59.8,-9.0,102.2*,51.0,12.3,49.4*
C[C@@H]1CCCCO[C@H](CN(C)Cc2ccccc2)[C@H](C)CN([C@H](C)CO)C(=O)c2cc(NC(=O)Nc3ccc4c(c3)OCO4)ccc2O1,97.8*,-77.8,6.8,105.8*,91.2,12.0,52.3*
CN1CCN(C(=O)C[C@@H]2CC[C@@H](NC(=O)Cc3ccccn3)[C@H](CO)O2)CC1,24.5,8.4,x,x,x,x,x
COC(=O)[C@H]1[C@H](CO)[C@H]2Cn3c(ccc(-c4ccccc4OC)c3=O)[C@H]2N1C(=O)c1cccnc1,-5.9,7.1,1.7,x,x,x,x
O=C(C1CCCC1)N1CCCCN2[C@H](CO)[C@H](c3ccc(C#CC4(O)CCCC4)cc3)[C@@H]2C1,102.6*,6.2,-10.9,98.5*,75.6,8.9,25.8
C[C@@H]1CN([C@H](C)CO)C(=O)c2cc(NC(=O)Cc3cn(C)c4ccccc34)ccc2O[C@@H]1CN(C)Cc1ccc(-c2ccccc2)cc1,75.5,4.7,17.0,x,x,x,x
COc1ccc(S(=O)(=O)N[C@H]2CC[C@@H](CC(=O)N3CCc4ccccc4C3)O[C@H]2CO)cc1,46.4,-15.7,0.7,x,x,x,x
CC(C)CC#Cc1ccc2c(c1)O[C@H](CN(C)Cc1ccc3c(c1)OCO3)[C@@H](C)CN([C@@H](C)CO)S2(=O)=O,65.1,-62.6,23.4,x,x,x,x
Cc1ccc(-c2ccc([C@@H]3[C@H](CO)N4CCCCN(C(=O)c5ccncc5)C[C@@H]34)cc2)cc1,43.8,2.7,10.6,x,x,x,x
O=C(C[C@@H]1C[C@H]2c3cc(NC(=O)c4cccnc4)ccc3O[C@H]2[C@@H](CO)O1)NCCc1ccccc1,-24.1,12.4,-3.9,x,x,x,x
C[C@@H]1CN([C@H](C)CO)S(=O)(=O)c2ccc(C#CC(C)(C)O)cc2O[C@@H]1CN(C)C(=O)C1CC1,-21.4,20.9,x,x,x,x,x
O=C(C[C@@H]1C[C@@H]2c3cc(NC(=O)CC4CC4)ccc3O[C@@H]2[C@@H](CO)O1)NCc1cc(F)ccc1F,1.7,7.5,0.0,x,x,x,x
SMILES,T cruzi growth-1,Pf Dd2 growth,C diff HTS,T cruzi growth-2,T cruzi growth-3,3T3 cytotox,3T3 cytotox 2
CN1c2ccc(-c3ccccc3)cc2[C@@H]2[C@@H](CCN2C(=O)c2ccc(F)cc2)[C@@H]1CO,91.9,-6.3,33.4,x,x,x,x
C[C@H](O)C#Cc1ccc([C@@H]2[C@H](CO)N3CCCCN(S(=O)(=O)Cc4ccccc4)C[C@@H]23)cc1,16.9,-19.9,-5.2,x,x,x,x
COc1ccc2c3c(n(C)c2c1)[C@@H](CO)N(C(=O)CC1CC1)CC31CN(Cc2ccccc2)C1,x,-27.9,-6.8,x,x,x,x
C[C@H](CO)N1C[C@H](C)[C@H](CN(C)Cc2ccccc2)Oc2cc(/C=C/c3ccccc3)ccc2S1(=O)=O,102.6*,-32.0,7.4,100.4*,100.0*,-3.9,104.1*
Cc1ccccc1-c1ccc(C2[C@@H]3CN(C(=O)Nc4ccc(F)cc4)C[C@H]2N3)cc1 (stereo partly specified),x,-39.4,49.9,x,x,x,x
Cc1noc(C)c1NC(=O)Nc1ccc2c(c1)C(=O)N([C@H](C)CO)C[C@@H](C)[C@@H](CN(C)C)OCCCC[C@@H](C)O2,26.9,38.2,-0.7,x,x,x,x
C[C@H](CO)N1C[C@H](C)[C@H](CN(C)S(=O)(=O)c2ccc(C#N)cc2)OCc2ccccc2-c2ccccc2C1=O,-2.7,-14.2,x,x,x,x,x
C[C@@H]1CCCCO[C@H](CN(C)C(=O)C2CCCCC2)[C@@H](C)CN([C@H](C)CO)C(=O)c2cc(NC(=O)Cc3ccccc3)ccc2O1,19.2,-48.6,-0.3,x,x,x,x
COCC(=O)N1C[C@H](C)[C@H](OC)CN(C)C(=O)c2cc(NC(=O)NC(C)C)ccc2OC[C@@H]1C,42.3,14.0,x,x,x,x,x
COc1ccc(NC(=O)Nc2ccc3c(c2)C(=O)N([C@@H](C)CO)C[C@H](C)[C@@H](CN(C)Cc2ccccc2)OCCCC[C@H](C)O3)cc1,102.8*,-45.0,-6.3,103.9*,81.2,-7.5,102.2*
CO[C@H]1CN(C)C(=O)c2ccc(NC(C)=O)cc2OC[C@@H](C)N(C(=O)C2CCOCC2)C[C@@H]1C,-0.6,10.9,x,x,x,x,x

# From PubChem BioAssay
